High-throughput results from PubChem.
Rows were chosen to be rich in hits. Some 2.3% of all compounds tested hit in one or more screens of this group.
MITF TRPM1 inh: inhibitors of MITF-driven TRPM1 promoter in melanoma cells; SK-MEL-5 TRPM1 promoter luciferase, 24 h; 0.83% of 330,000 active; inhibition, % at 12.5 µM;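 active = mean inhibition across replicates of 60% or more, whatever share of single replicates reaches that level; inconclusive = some that reach 60%, reason not given; inactive = mean inhibition across replicates below 60%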
Shn3 inh set2: reduces Shn3 3'UTR luciferase signal in osteoblasts. Clone20 osteoblast Shn3 3'UTR firefly luciferase, 24 h. 0.52% of 360,000 active. inhibition, % at 12.5 µM;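 active = mean inhibition of at least 75% with every replicate also reaching 75%; inconclusive = mean inhibition at least 75% but some replicate below; inactive = mean inhibition below 75%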;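 note: 0% = median of neutral control wells and 100% = pilot-screen positive control compound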
Gli-Sufu antag: antagonists of Gli-Sufu signaling; Sufu-KO-LIGHT fibroblasts, Gli luciferase reporter luminescence; inhibition, % at 5 µM; 0.74% of 340,000 active; AID 588413;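 active = inhibition above about 55%, limit read from the data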;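 note: 0% = DMSO-treated cells and 100% = wells with medium but no cells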
Jurkat NFkB inh: lowers PMA/ionomycin-induced NF-kB signal in Jurkat cells; PMA/ionomycin-induced NF-kB luciferase reporter, luminescence; 0.53% of 330,000 active; inhibition, % at 4 µM; AID 435003; in the data active = inhibition above about 50%
LMP1 NFkB inh: reduces LMP1-driven NF-kappaB luciferase signal. LMP1-induced NF-kappaB luciferase reporter cells, luminescence. inhibition, % at 12.5 µM. 0.69% of 350,000 active. AID 504558; in the data active = inhibition above about 41%; inconclusive = no clear call, values can overlap the other calls;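 note: 0% = neutral control wells and 100% = reference inhibitor control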
697 NFkB inh: lowers PMA/ionomycin-induced NF-kB signal in 697 B cells. inhibition, % at 4 µM. 697 B-cell NF-kB luciferase reporter, 16 h. 0.33% of 330,000 active; in the data active = inhibition above about 35%
Gli antag conf: confirmation of Gli-SUFU pathway antagonists; Sufu-KO-LIGHT cells, Gli luciferase reporter, luminescence; shares compounds with Gli-Sufu antag; 40% of 2,500 active; inhibition, % at 5 µM;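 active = mean inhibition at 5 µM reaching about 45%, limit read from the data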;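 note: plate controls were DMSO-treated cells for no effect and wells lacking cells for full effect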
Gli cytotox: cytotoxicity counter-screen for Gli-SUFU antagonists. shares compounds with Gli-Sufu antag. Sufu-KO-LIGHT cells cytotoxicity, ATP luminescence. cytotoxicity, % at 5 µM. 32% of 2,500 active. AID 651994;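 active = mean cytotoxicity at 5 µM above about 25%, limit read from the data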;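 note: cells exposed to compound overnight for roughly 16 to 18 hours; plate controls were DMSO wells with cells for no effect and medium without cells for full effect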
Wnt3a cs: inhibits Wnt3a reporter, counter-screen for Gli-SUFU antagonists | shares compounds with Gli-Sufu antag | Wnt-LIGHT cells, Wnt3a-driven luciferase reporter, luminescence | inhibition, % at 6.25 µM | 20% of 2,500 active;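 active = mean inhibition above about 25%, limit read from the data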
Active calls of the source: *; ? = inconclusive; . = no result shown.

SMILES | MITF TRPM1 inh | Shn3 inh set2 | Gli-Sufu antag | Jurkat NFkB inh | LMP1 NFkB inh | 697 NFkB inh | Gli antag conf | Gli cytotox | Wnt3a cs
Cc1c(NC(=O)c2cccc(S(=O)(=O)N3CCOCC3)c2)c(=O)n(-c2ccccc2)n1C | 9.1 | -14.9 | -0.7 | -5.3 | 3.3 | 0.4 | . | . | .
CCOC(=O)N1CCN(C(=O)c2ccc3c(c2)N(Cc2cccc(Cl)c2)C(=O)c2ccccc2S3=O)CC1 (stereo not drawn) | 19.7 | -2.4 | 55.9* | 12.2 | 10.5 | -12.8 | 12.3 | 12.0 | 2.4
O=C(Nc1ccc(NS(=O)(=O)c2ccccc2)cc1)c1ccc(Cl)cc1 | -6.5 | 14.1 | 4.1 | 8.0 | -2.7 | -33.1 | . | . | .
O=C(O)CCC(NC(=O)C1CCCN1C(=O)OCc1ccccc1)C(=O)O (stereo not drawn) | 5.9 | -9.5 | -3.9 | -25.8 | -5.8 | -14.9 | . | . | .
Cc1ccc(NCc2ccc(O)c3ncccc23)cc1 | 9.4 | 13.9 | -9.7 | 13.0 | 5.1 | -34.0 | . | . | .
O=C(c1cc(-c2ccc(Cl)cc2Cl)on1)N1CCN(C(=O)c2ccco2)CC1 | 0.5 | -39.0 | -7.8 | 6.3 | -6.8 | 11.3 | . | . | .
Cc1ccc(C(=O)c2ccccc2C(=O)OCC(=O)Nc2cccc([N+](=O)[O-])c2)cc1 | -9.0 | 20.0 | -7.6 | -12.5 | -4.1 | -1.6 | . | . | .
CCn1cc[n+](C)c1P(c1ccccc1)c1ccccc1 | 35.3 | 55.3 | 50.6 | 8.3 | 5.1 | 13.3 | 55.2* | 13.0 | 23.2
COc1ccccc1NS(=O)(=O)c1ccc2c(c1)CCN2C(=O)CCC(=O)O | -1.6 | -6.7 | 54.5 | -5.4 | 1.7 | 0.4 | 17.1 | 7.1 | 3.2
Cc1cc(C(=O)CSc2nnc3ccccn23)c(C)n1-c1ccccc1 | 77.8* | 79.5 | 54.3 | 16.5 | 81.3* | -24.7 | 64.6* | 40.2* | 95.8*
O=[N+]([O-])c1ccc(N/N=C/c2cccc(O)c2)cc1 | -50.5 | -6.3 | -13.4 | -83.9 | 9.0 | -46.1 | . | . | .
CCC(Oc1ccccc1F)C(=O)Nc1ccc2c(c1)n(C)c(=O)n2C (stereo not drawn) | 10.8 | -13.2 | 51.6 | 6.9 | -48.0 | -5.3 | 28.1 | -1.8 | 6.7
O=C(Nc1ccc(Oc2cccc3ccccc23)cc1)c1ccco1 | 15.3 | 1.1 | 96.8* | -17.4 | -1.3 | -48.0 | -3.1 | 23.2 | -6.8
O=[N+]([O-])c1ccc(N2CCN(C(=S)NCc3ccc(Cl)cc3)CC2)cc1 | -1.9 | 77.0 | 57.8* | 25.9 | 29.0 | 20.9 | 42.9 | 7.6 | -56.5
COc1ccc(C(=O)NN(C)c2nc(C(F)(F)F)nc3ccccc23)cc1 | 41.1 | 33.6 | 56.1* | . | 8.9 | . | 54.6* | 63.4* | 0.5
CC(C)(C)c1cc(N2CCOCC2)n2ncc(-c3ccc(Cl)cc3)c2n1 | -35.5 | 9.0 | -21.2 | -16.0 | -11.6 | -10.7 | . | . | .
COc1ccc(NC(=O)CS(=O)c2ccccc2Cl)cc1 (stereo not drawn) | -15.7 | -23.3 | -5.4 | -12.2 | -7.8 | 5.6 | . | . | .
Cc1[nH]c2ccccc2c1/C=C(\C#N)C(=O)NC(C)c1ccccc1 (stereo not drawn) | 12.5 | -0.8 | 4.6 | 2.3 | 5.7 | 18.1 | . | . | .
O=C(c1ccc(=O)[nH]c1)N1CCN(S(=O)(=O)c2ccc(Cl)cc2)CC1 | -0.9 | 8.3 | 54.2 | 0.2 | -3.4 | 17.6 | 21.5 | -8.0 | 7.3
CCN1C(=O)[C@H]2[C@H]3CN=C(SCC(=O)c4ccccc4)N3[C@@](C)(C(=O)OC)[C@H]2C1=O | -9.1 | -8.6 | -3.6 | . | -5.7 | -6.1 | . | . | .
Cc1c(Cl)cccc1NC(=O)NN1CCN(C)CC1 | -0.7 | 3.8 | 95.1* | -5.3 | 0.4 | 12.2 | 9.9 | 23.7 | -7.2
COc1ccc(C2NN=C(c3c[nH]c4ccccc34)C2O)cc1 (stereo not drawn) | 3.0 | -15.3 | -20.4 | -57.6 | -3.4 | -23.3 | . | . | .
CCN1/C(=C\C(=S)Nc2ccccc2)Sc2ccccc21 | -11.9 | 38.3 | 53.8 | -15.4 | -15.4 | -15.1 | 55.4* | 13.2 | -27.3
COc1ccccc1C1CC(=O)Nc2cc(C)c(C)cc21 (stereo not drawn) | 18.7 | 3.5 | 19.5 | 34.7 | -6.8 | -18.9 | . | . | .
CC1CCc2onc(C(=O)NCc3ccco3)c2C1 (stereo not drawn) | -9.3 | -7.9 | -10.1 | 20.4 | 1.7 | -6.2 | . | . | .
SMILES | MITF TRPM1 inh | Shn3 inh set2 | Gli-Sufu antag | Jurkat NFkB inh | LMP1 NFkB inh | 697 NFkB inh | Gli antag conf | Gli cytotox | Wnt3a cs
CCOC(=O)CN1C(=O)NC2NC(=O)NC21 (stereo not drawn) | -0.9 | -4.6 | 10.4 | 6.6 | 4.9 | 14.0 | . | . | .
CC(C)OCCCNC(=O)c1ccc2c(c1)S(=O)(=O)c1ccccc1C2=O | 3.9 | 12.6 | -15.7 | -17.4 | -6.1 | 1.8 | . | . | .
COC(=O)C1CCCN1C(C(=O)NC1CCCCC1)c1ccc(Cl)cc1 (stereo not drawn) | . | -5.7 | -14.9 | -21.1 | 8.7 | -18.1 | . | . | .
O=C1C(Cl)=C(N2CCCCC2)C(=O)N1c1ccccc1Cl | 1.7 | 4.7 | 59.6* | -5.1 | -0.5 | 3.9 | 19.6 | 19.1 | 1.3
COc1c(OC(C)=O)ccc(/C=C/c2ccc3ccccc3n2)c1[N+](=O)[O-] | -115.7 | -94.3 | -49.2 | -114.6 | -38.0 | -108.4 | . | . | .
N=c1c(-c2nc3ccccc3[nH]2)cc(C(=O)c2ccco2)nn1-c1ccccc1 | 15.0 | -0.7 | 62.4* | 5.5 | 2.1 | -12.8 | 35.3 | 5.5 | -118.2
Cc1ccc(CS(=O)(=O)CCC(=O)NCc2ccccc2Cl)cc1 | -4.9 | 0.4 | 53.2 | -11.3 | 3.1 | 9.1 | 8.2 | 22.4 | -16.4
O=C(COc1ccccc1)Nc1ccc(OC(F)(F)C(F)F)c(NC(=O)COc2ccccc2)c1 | -5.1 | 17.4 | 60.6* | -29.0 | -1.6 | 12.2 | 3.5 | 1.9 | -56.5
CC(C)N(CCCNC(=O)c1nn(C)c2c1CS(=O)(=O)c1ccccc1-2)Cc1ccccc1 | -9.1 | -9.1 | 61.3* | -3.2 | -1.2 | -3.1 | 24.5 | 17.9 | -9.1
CN1CCN(C(=O)c2ccc(N3CCCC3=O)cc2)CC1 | 6.1 | -10.6 | 60.1* | -2.0 | 4.8 | -1.2 | 19.9 | -3.1 | -9.4
Cc1ccc(NC(=O)C2C3C=CC(O3)C2C(=O)O)c(C)c1 (stereo not drawn) | -4.6 | 3.1 | 2.0 | 0.5 | -5.8 | -6.0 | . | . | .
Cc1cc(OCC(=O)OCC(=O)NC2CCCCCC2)ccc1Cl | 1.6 | 14.5 | -3.7 | -3.9 | 2.6 | -0.7 | . | . | .
CCOC(=O)N1CCC(N(C(=O)Nc2ccc(Cl)c(Cl)c2)C(C)CC)CC1 (stereo not drawn) | 11.2 | 13.7 | 64.8* | 12.3 | 7.0 | 0.8 | 30.6 | 20.1 | -37.3
CCCn1c(N2CCN(C(=O)NCc3ccccc3)CC2)nc2ccccc21 | 2.2 | 17.1 | 56.6* | -3.5 | 8.4 | -2.7 | 33.7 | 19.6 | -89.8
